An excerpt weighted towards active compounds, which were near 4.3% of everything screened.
HIF-2a inh = inhibitors of HIF-2a. 786-0 RCC cells HIF-2a reporter, luciferase luminescence, overnight. inhibition, % at 18.8 µM. 360,000 tested, 0.72% active. AID 624352;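 active = inhibition of the luminescence signal of 40% or more relative to plate controls, in a single-dose primary screen at 18.75 µM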
CF NFkB inh = blocks PAF-induced NF-kB reporter in cystic fibrosis cells; KKLEB NF-kB-GFP reporter, GFP fluorescence overnight; inhibition, % at 5 µM; 360,000 tested, 0.86% active;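 active = at least 50% inhibition at 5 µM, scaled per plate between neutral and stimulator controls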;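 note: PAF is a Pseudomonas aeruginosa culture filtrate used as stimulus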
TRPM1 prom inh = reduces MITF-dependent TRPM1 promoter luciferase signal; SK-MEL-5 TRPM1 promoter luciferase, 24 h; inhibition, % at 12.5 µM; 330,000 tested, 0.83% active; AID 488899;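 active = mean inhibition across replicates of 60% or more, whatever share of single replicates reaches that level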
CHOP inhibitor = inhibitors of CHOP induction in ER stress response; AID 2732; CHO-K1 CHOP-promoter luciferase, tunicamycin-induced, 15-18 h; inhibition, % at 10 µM; 220,000 tested, 3.8% active;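 active = compounds that reduced the stress-induced luciferase reporter signal by more than about 70% of percent inhibition, limit read from the data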
KKLEB tox = reduces viability of KKLEB cystic fibrosis airway cells. 360,000 tested, 0.36% active. AID 602141. KKLEB CF airway cells viability, ATPlite luminescence, overnight; stronger effect = lower value; cells stimulated with P. aeruginosa culture filtrate. activity change (cytotoxicity), % at 5 µM;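 active = corrected activity change at or below -50% at 5 µM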
Peg3 promoter = reduces Peg3 promoter-driven luciferase expression in HeLa; HeLa PEG-Prom luciferase reporter, luminescence, overnight; inhibition, % at 20 µM; 360,000 tested, 1.7% active; AID 588405;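 active = inhibition of at least 50% at 20 µM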
Hits are given with their value; – = inactive; · = not tested or not shown.

SMILES	HIF-2a inh	CF NFkB inh	TRPM1 prom inh	CHOP inhibitor	KKLEB tox	Peg3 promoter
CCN1/C(=C/C=C/c2sc3ccccc3[n+]2CC)Sc2ccccc21	–	–	99	·	–	78
COc1ccc(-c2cncnc2N)cc1OC	–	–	·	·	–	–
CCn1c(=O)n(CC)c2cc(N3CCCC3)c(NC(=O)c3cccc(Cl)c3)cc21	–	–	–	·	–	–
CC[C@H](C)[C@@H]1NC(=O)[C@@H](CC(C)C)NC(=O)[C@H](C(C)C)NC(=O)[C@H]2CSSC[C@H](NC1=O)C(=O)N2	96	82	·	·	-106	98
CCOc1ccc(CSC(=N)N)cc1	–	–	–	–	–	–
Cc1cnc(NC(=O)CN2CCN(c3ccccn3)CC2)s1	–	–	–	74	–	–
CC(C)Oc1ccc(/C=N/NC(=O)C(CSCc2ccccc2)NC(=O)c2ccc([N+](=O)[O-])cc2)cc1 (stereo unspecified)	–	–	–	75.6	–	–
Cc1nc(-c2ccc(S(=O)(=O)NCc3cccnc3)s2)cs1	–	–	–	–	–	–
O=C(/C=C/Sc1ccccc1)c1ccccc1	–	–	–	–	–	78.6
O=C(O)CSc1cc(NS(=O)(=O)c2ccc(Br)cc2)c2ccccc2c1O	–	91	–	·	–	–
COc1c(F)c(F)c(C(=O)Nc2ccc(NC(=O)c3ccco3)cc2)c(F)c1F	–	–	–	80	–	–
COc1cccc(C(=O)N2CCN(Cc3ccccc3C(F)(F)F)CC2)c1	–	–	–	71.4	–	–
CSc1ncccc1C(=O)OCC(=O)Nc1cc(C(F)(F)F)ccc1N1CCOCC1	–	–	–	71	–	–
NC(=O)c1ccc(C(F)(F)F)n(Cc2ccc(F)c(F)c2)c1=O	–	–	–	–	–	–
C=CCc1cc(/C=C2/NC(=O)N(CC(=O)OC)C2=O)cc(OC)c1O	–	–	–	–	–	–
Fc1ccc(Cn2ccc(-c3cnc(-c4ccccc4)s3)n2)cc1	–	–	–	80.0	–	–
O=C(Nc1nnc([C@H]2C[C@H](O)[C@@H](CO)O2)s1)Nc1ccccc1Oc1ccccc1	–	–	·	·	–	–
CC(C)C[C@H]1CNC(=S)N1CC1CCCN1C[C@H](CC(C)C)N1C[C@H](Cc2ccccc2)N(CC2CCCCCC2)C1=S (stereo partly specified)	–	–	–	·	–	–
Cc1ccc(SCCNC(=S)Nc2ccc(C)c(C)c2)cc1	–	–	–	75	–	–
O=C(CSc1nnc(Cc2cccs2)n1Cc1ccco1)Nc1cc(Cl)cc(Cl)c1	–	–	–	82	–	–
COc1ccc(CC(N)c2csc(NC(=O)NCCc3ccc(OC)c(OC)c3)n2)cc1 (stereo unspecified)	–	–	·	·	–	–
CN(C)S(=O)(=O)n1cc(/C=C(\NC(=O)c2ccccc2Cl)C(=O)N2CCCC2)c2ccccc21	–	–	–	·	–	–
Cc1cc(C)nc(Nc2n[nH]c(-c3ccc(C(C)(C)C)cc3)n2)n1	–	–	–	77	–	–
O=C(N/N=C/c1cc(Cl)ccc1O)C(=O)Nc1ccccc1OC(F)(F)C(F)F	–	–	65	78	–	60
Oc1[nH]c2ccccc2c1N=Nc1ccccc1F	–	–	–	91	–	–
SMILES	HIF-2a inh	CF NFkB inh	TRPM1 prom inh	CHOP inhibitor	KKLEB tox	Peg3 promoter
COc1ccc(-c2n[nH]c(C(F)(F)F)c2-c2cc3ccccc3o2)c(O)c1	–	–	–	105	–	–
O=C(NC(=S)NC1CCCC1)c1ccccc1Br	–	–	–	83	–	–
CC(OC(=O)CCc1nc2ccccc2c(=O)[nH]1)C(=O)Nc1cccc(C(F)(F)F)c1 (stereo unspecified)	–	–	–	·	–	–
Cc1cc2c(cc1C)NC(=O)CC(C(F)(F)C(F)(F)C(F)(F)F)=N2	–	–	–	73	–	–
COc1ccccc1C(=O)Nc1ccc2c(c1)nc1n2CCN(C2CCCCC2)C1	–	–	–	·	–	–
Fc1cccc2sc(Nc3nc4ccccc4s3)nc12	–	–	–	85	–	–
COc1ccc(-c2noc(CCCc3ccccc3)n2)cc1OC	–	–	–	72.2	–	–
Clc1ccc(-c2cc3ccccc3[nH]2)cc1	–	–	–	95	–	–
Cc1nnc(NC(=O)c2cccc(F)c2)s1	–	–	–	–	–	–
CCOC(=O)C1(Cc2ccccc2)CCN(Cc2ccc(C)s2)CC1	–	–	–	90	–	–
CC(Sc1nnc(COc2ccc(Cl)cc2)n1Cc1ccco1)C(=O)N1CCNC1=O (stereo unspecified)	–	–	–	·	–	–
CCCCCC1CC(CC(=O)Nc2ccc([N+](=O)[O-])cc2)OC1=O (stereo unspecified)	–	–	–	91	–	–
Cc1ccc(Cn2ccc(-c3cnc(-c4ccccc4)s3)n2)cc1	–	–	–	86.9	–	–
CCCCCCc1cc2cc(C(=O)Nc3ccccc3)c(=O)oc2cc1O	–	79	72	71	-83	–
CCC(=O)Nc1cc(=O)[nH]c2nc(-c3ccc(Cl)cc3)nn12	–	–	–	–	–	–
O=C(COC(=O)CCN1C(=O)/C(=C\C=C\c2ccccc2)SC1=S)Nc1ccc(Br)cc1	58.3	–	64.2	72.3	–	–
COc1ccc(CCN=C(N)NS(=O)(=O)c2cc(F)ccc2F)cc1	–	–	–	·	–	–
COc1ccc(OC)c(-c2csc(N(CC3CCCO3)C(=O)C3CCCCC3)n2)c1 (stereo unspecified)	–	–	–	–	–	–
O=C(Nc1cccc(C(=O)O)c1)/C(=C\c1cccc([N+](=O)[O-])c1)NC(=O)c1ccc(Br)cc1	–	–	·	·	–	–
COCCCNC1=C(Cl)C(=O)c2ccccc2C1=O	84	–	–	–	–	–
O=C(Nc1ccc(F)c(Cl)c1)c1csc(COCCO)n1	–	–	·	·	–	–
O=C(NC1CCCCCCC1)c1cc(COc2ccc3ncccc3c2)on1	–	–	–	81	–	–
COc1ccc(C2c3c(-c4ccccc4O)n[nH]c3C(=O)N2CCc2ccc(OC)c(OC)c2)cc1 (stereo unspecified)	–	–	–	–	–	–
Cc1ccc(S(=O)(=O)Cc2cc(F)c([N+](=O)[O-])cc2[N+](=O)[O-])cc1	–	–	–	·	–	116.7
N#CC1(NC(=O)COC(=O)c2ccccc2SCC(=O)N2CCCC2)CCCCC1	–	–	–	·	–	–
CC(C)OC(=O)C1=C(N)N2C(=O)CSC2=C(C(=O)OC(C)C)C1	–	–	–	–	–	52
O=C(NCCCO)/C(=C\c1ccco1)NC(=O)c1ccco1	–	–	–	·	–	–
